Values joined by “and” are separate entries in the source; they are usually repeats but may differ in a detail not shown here. Equal values may be shown once. Inconclusive results are not listed. Entries that show only a call come without a potency. Some compounds were tested as several samples or in several runs, with calls that do not always agree. Active and inactive are the calls of the source. Calls follow the shape of the full dose curve.
Assay: qHTS assay to identify small molecule agonists of the endoplasmic reticulum stress response signaling pathway - cell viability counter screen (AID 1159517); also: nearly all actives have a fitted effect of over 50% in size
Settings: ESRE-bla HeLa viability, CellTiter-Glo luminescence, 5 h; series mostly up to 61 µM; activity change, negative = cytotoxicity: at the top concentration
Source text: U.S. Tox21 Program National Center for Advancing Translational Sciences [NCATS] NIH Chemical Genomics Center [NCGC] U.S. Environmental Protection Agency [EPA] National Institutes of Environmental Health Sciences [NIEHS] National Toxicology Program [NTP] U.S. Food and Drug Administration [FDA] Tox21 Assay Overview: Endoplasmic Reticulum (ER) plays an important role in cellular signaling, protein folding/maturation, stress response, lipid biosynthesis, calcium storage and release etc. Under stress conditions, proteins in ER misfold or unfold, and leading to the expression of ER stress responsive genes. ER stress has been associated with a variety of pathophysiological conditions such as cancer, inflammation, neurodegenerative diseases, diabetes, ischemic heart disease etc. To identify the compounds that induce ER stress response, an ER stress reporter cell line, CellSensor ESRE-bla HeLa (Life Technologies, Carlsbad, CA) containing a beta-lactamase reporter gene under control of the Endoplasmic reticulum Stress Response Element (ESRE) was used to screen Tox21 10K compound library. The cytotoxicity of the Tox21 compound library against the ESRE-bla HeLa cell line was tested in parallel by measuring cell viability using the CellTiter-Glo assay in the same wells.
Tox21 Assay Protocol Summary: ESRE-bla HeLa cells were dispensed at 1,500 cells/6 uL of assay medium per well into black wall/clear-bottom 1536-well plates using a Multidrop Combi (ThermoFisher Scientific, Waltham, MA) dispenser. After the assay plates were incubated at 37 C and 5% CO2 for an overnight, 23 nL of compounds dissolved in DMSO, positive controls or DMSO only was transferred to the assay plate by a Pintool station (Kalypsys, San Diego, CA). The assay plates were incubated at 37 C and 5% CO2 for 5 hr. One uL of LiveBLAzer B/G FRET substrate (Life Technologies) was added using a FRD (Flying Reagent Dispenser, Aurora Discovery, San Diego, CA) and the plates were incubated at room temperature for 2 hr. Fluorescence intensity (405 nm excitation, 460 nm and 530 nm emissions) was measured using an Envision plate reader (PerkinElmer, Shelton, CT). For cytotoxicity, 4 ul/well of CellTiter-Glo reagent was added into the assay plates using an FRD. After 30 min incubation at room temperature, the luminescence intensity was measured using a ViewLux plate reader (PerkinElmer).
Potency is read from the fitted curve at half-maximal effect.

Q: For `C[C@]12CC[C@@H]3c4ccc(O)cc4C[C@@H](CCCCCCCCCS(=O)CCCC(F)(F)C(F)(F)F)[C@H]3[C@@H]1CC[C@@H]2O` (stereo not given in full), which Potency is on record?
A: inactive

Q: With `CC(=O)/C=C/C1=C(C)CCCC1(C)C` as the compound, how does the Potency read?
A: inactive

Q: Which Potency does the source give for `CCc1cc(C(N)=S)ccn1` here?
A: inactive

Q: With `CCCCOCCOCCSC#N` as the compound, how does the Potency read?
A: inactive

Q: With `COc1cc(C=O)ccc1O` as the compound, how does the Potency read?
A: inactive

Q: For `CC(C)=CCC/C(C)=C/CO`, which “activity change, negative = cytotoxicity” value is on record?
A: 10.3% (inactive)

Q: Which Potency does the source give for `Oc1cccc(O)c1` here?
A: inactive

Q: Which Potency does the source give for `CN(C)Cc1cc(CN(C)C)c(O)c(CN(C)C)c1` here?
A: inactive

Q: With `O=[N+]([O-])c1ccc(O)cc1` as the compound, how does the Potency read?
A: inactive

Q: For `CC(=O)c1ccc(S(=O)(=O)NC(=O)NC2CCCCC2)cc1`, which Potency is on record?
A: inactive

Q: For `Cc1c(N(C)CS(=O)(=O)O)c(=O)n(-c2ccccc2)n1C`, which Potency is on record?
A: inactive

Q: For `C=C(C)C(N)=O`, which Potency is on record?
A: inactive

Q: With `NC(=O)N/N=C/c1ccc([N+](=O)[O-])o1` as the compound, how does the Potency read?
A: inactive and 49 µM (active)

Q: With `COCCOCCOC` as the compound, how does the Potency read?
A: inactive

Q: With `CN(C)C=O` as the compound, how does the Potency read?
A: inactive

Q: For `NC(=O)NO`, which Potency is on record?
A: inactive

Q: Which Potency does the source give for `CC(=O)OC/C=C(C)/C=C/C=C(C)/C=C/C1=C(C)CCCC1(C)C` here?
A: inactive

Q: Which Potency does the source give for `CCCCCCCCCCCCCC(=O)OC(C)C` here?
A: inactive

Q: For `CO[C@H]1C=CO[C@@]2(C)Oc3c(C)c(O)c4c(O)c(c(/C=N/N5CCN(C)CC5)c(O)c4c3C2=O)NC(=O)/C(C)=C\C=C[C@H](C)[C@H](O)[C@@H](C)[C@@H](O)[C@@H](C)[C@H](OC(C)=O)[C@@H]1C`, which Potency is on record?
A: inactive

Q: Which Potency does the source give for `OC[C@@H](O)[C@@H](O)[C@H](O)[C@H](O)CO` here?
A: inactive

Q: With `COC(=O)c1ccc(C=O)cc1` as the compound, how does the Potency read?
A: inactive

Q: Which Potency does the source give for `O=C(O)Cc1cccc2ccccc12` here?
A: inactive

Q: With `Cn1cnc2c1c(=O)[nH]c(=O)n2C` as the compound, how does the Potency read?
A: inactive

Q: With `C1CNCCN1` as the compound, how does the Potency read?
A: inactive

Q: With `OCCCc1ccccc1` as the compound, how does the Potency read?
A: inactive

Q: Which Potency does the source give for `NC(=O)OCC(COC(N)=O)c1ccccc1` here?
A: inactive

Q: With `CC(O)COc1ccccc1` (stereo not given) as the compound, how does the Potency read?
A: inactive

Q: For `CC(C)(C)CC(C)(C)c1ccc(O)c(-n2nc3ccccc3n2)c1`, which Potency is on record?
A: inactive

Q: With `C#C[C@]1(O)CC[C@H]2[C@@H]3CCC4=CC(=O)CC[C@@H]4[C@H]3CC[C@@]21CC` as the compound, how does the Potency read?
A: inactive

Q: Which Potency does the source give for `COC(=O)c1ccc(O)cc1` here?
A: inactive

Q: Which Potency does the source give for `NC(N)=NC(N)=NCCc1ccccc1` here?
A: inactive

Q: With `Cc1ccc(O)c(-n2nc3ccccc3n2)c1` as the compound, how does the Potency read?
A: inactive

Q: With `Cc1cccc2ccccc12` as the compound, how does the Potency read?
A: inactive

Q: Which Potency does the source give for `O=c1c(-c2ccc(O)cc2)coc2cc(O)cc(O)c12` here?
A: inactive

Q: For `O=C1OC(c2ccc(O)cc2)(c2ccc(O)cc2)c2ccccc21`, which Potency is on record?
A: inactive

Q: For `NC(=O)N1c2ccccc2C=Cc2ccccc21`, which Potency is on record?
A: inactive

Q: For `C[C@]12CC[C@@H]3c4ccc(O)cc4CC[C@H]3[C@@H]1CCC2=O`, which Potency is on record?
A: inactive

Q: With `O=C(O)CN(CC(=O)O)CC(=O)O` as the compound, how does the Potency read?
A: inactive

Q: For `NC(=O)c1ccc([N+](=O)[O-])cc1Cl`, which Potency is on record?
A: inactive

Q: For `COc1cc(O)c(C(=O)c2ccccc2)cc1S(=O)(=O)O`, which Potency is on record?
A: inactive

From PubChem BioAssay (Tox21)
